# Assay results reported in PubChem BioAssay AID651636 (Sanford-Burnham Center for Chemical Genomics, 2012).
# In all, about 360,000 compounds went through this assay and about 3,000 (0.83%) were called active. What follows is part of a selection rich in actives, with near analogues and random picks from the rest. Values without a mark were called inactive. Cut-off read from the data, not from the text of the source: active = inhibition above about 38%; inactive = the rest.
# Molecular target: G-protein coupled receptor 183 (Homo sapiens) (UniProt P32249)
# Assay: EBI2 receptor antagonists, beta-arrestin recruitment, primary screen, cell-based, luminescence, 7a,25-OHC stimulation, uHTS (AID 651636);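 note: enzyme fragment complementation signal reports receptor beta-arrestin coupling in cells; 0% = agonist plus DMSO wells and 100% = wells without agonist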
# Details: 7a,25-OHC stimulated, at 5 µM, stronger effect = higher value
# Chain of G-protein coupled receptor 183 (Homo sapiens) (P32249 whole entry, looked up, the tested form may be a part): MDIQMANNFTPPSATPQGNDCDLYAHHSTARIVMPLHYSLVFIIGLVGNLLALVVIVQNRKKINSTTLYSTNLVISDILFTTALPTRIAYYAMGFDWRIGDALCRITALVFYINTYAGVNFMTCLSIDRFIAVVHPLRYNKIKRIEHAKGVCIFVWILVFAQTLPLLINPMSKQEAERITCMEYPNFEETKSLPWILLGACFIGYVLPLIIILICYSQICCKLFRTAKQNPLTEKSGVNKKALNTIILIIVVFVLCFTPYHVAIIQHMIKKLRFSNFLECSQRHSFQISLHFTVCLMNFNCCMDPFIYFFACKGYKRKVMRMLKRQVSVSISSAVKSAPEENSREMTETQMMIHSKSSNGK
row,SMILES,inhibition
1,CC(=O)NC1=NN(C(C)=O)C(C)(CCS(=O)(=O)c2ccc(Cl)c(Cl)c2)S1 (stereo not drawn),-4.01%
2,CCCc1cc(=O)oc2cc(OCC(=O)Nc3ccc(CN4CCOCC4)cc3)c(Cl)cc12,-0.759%
3,CC(C)c1ccc(N2CC(C(=O)Nc3nccs3)CC2=O)cc1 (stereo not drawn),5.79%
4,Cc1ccc(-c2nn(-c3ccccc3)cc2C(=O)Nc2cccc(S(=O)(=O)N3CCOCC3)c2)cc1,27.6%
5,CCOc1nc(-c2ccc(OC)cc2)ccc1-c1noc(-c2cc(OC)c(OC)c(OC)c2)n1,49.3% (active)
6,O=C(NCC(O)c1ccc([N+](=O)[O-])cc1)C1CCCCC1 (stereo not drawn),19.3%
7,Cc1ccc(C(=O)O)cc1S(=O)(=O)NCC1CCCO1 (stereo not drawn),-0.989%
8,O=C(NCN1CCN(CCO)CC1)c1cnccn1,-9.7%
9,O=S(=O)(Nc1cccc(-n2cnnn2)c1)c1cnc(Cl)c(Cl)c1,-8.42%
10,COc1cccc(-c2cnc(OC(C)(C)C)nc2OC(C)(C)C)c1,-3.37%
11,CN(C)C(=O)c1cccc(-c2cnc3sc(NCc4ccc5c(c4)OCO5)nn23)c1,-1.54%
12,Cc1ccc(S(=O)(=O)N2CCN(C(=O)COC(=O)c3c(C)cc(C)cc3C)CC2)c(C)c1,3.87%
13,O=C(CSc1ccccc1)Nc1cc(Cl)ccc1Oc1ccccc1,63.2% (active)
14,COc1ccc(N(CC(=O)NCCSCc2cccc(Cl)c2)S(C)(=O)=O)cc1,-2.19%
15,COc1ccccc1N1CCN(C(=O)c2cc(=O)c3cc(C)ccc3o2)CC1,93.3% (active)
16,CS(=O)(=O)N1CCN(C(=O)CSc2ccccc2)CC1,4.92%
17,O/N=C(\c1ccc2c(c1)OCCO2)C1CCCCC1,4.5%
18,CC(=O)N1CCN(CC(c2ccccc2)c2ccccc2)CC1,-1.32%
19,CCCOC(=O)c1c(NC(=O)c2cnn3c2NC(c2ccccc2)CC3C(F)(F)F)sc2c1CCCC2 (stereo not drawn),-7.48%
20,CC(=O)c1cc(-c2ccccc2)n(CCC(=O)NC2CCCCCC2)c1C,-14.6%

row,SMILES,inhibition
1,COc1ccc(C)cc1NC(=O)CSc1nnc(CC(=O)Nc2ccccc2F)n1C,6.35%
2,C=CCOc1ccc(/C=C/C(=O)OCC(=O)NC2CCCCCC2)cc1,0.205%
3,Cc1onc(-c2ccccc2Cl)c1C(=O)N(Cc1ccc(N(C)C)cc1)C(C)C,1.77%
4,COc1ccc(-n2c(Cc3cccn3C)nnc2SCC(=O)Nc2cc(C)cc(C)c2)cc1,49.5% (active)
5,COc1cc2c(cc1OC)CC1(CCCCC1)N=C2,7.31%
6,CCOC(=O)N1CCN(C(=O)COC(=O)c2cccc(S(C)(=O)=O)c2)CC1,-8.93%
7,N/C(=N\OC(=O)CCc1ccccc1)c1ccc(Cl)cc1,12.5%
8,CC(=O)c1nn(-c2ccc(C)cc2)cc1C(=O)c1cccc(Br)c1,46.1% (active)
9,Cc1ccc(NC(=O)C(C)Sc2nnc(C3CC3)n2C2CC2)cc1S(=O)(=O)N1CCOCC1 (stereo not drawn),6.91%
10,Cc1cc2nc3n(c2cc1C)CC1CC(C(=O)NCCC(C)C)N(C)C31 (stereo not drawn),6.24%
11,O=C(CC1SCCNC1=O)Nc1ccc(Cl)cc1 (stereo not drawn),0.627%
12,O=C1C(=O)N(c2ccccc2)c2ccccc21,4.82%
13,O=C1NC(Cc2ccccc2)c2nc3ccc(Br)cc3c(=O)n2-c2cc3ccccc3cc21 (stereo not drawn),37.7%
14,c1ccc(CCn2nnnc2CN2CCN(C3CCCC3)CC2)cc1,-2.13%
15,Cc1ccc(OCC(=O)N2CCN(S(=O)(=O)c3ccc(Cl)s3)CC2)cc1C,90% (active)
16,CC(C)C[C@@H]1COc2cc(N3CCC[C@@H]3CO)ccc2S(=O)(=O)N1,-0.978%
17,c1ccc(-c2cnc(CN3CCN(c4ccccc4)CC3)o2)cc1,3.15%
18,CCCC(C(=O)N1CCOCC1)N1C(=O)C2C3C=CC(C3)C2C1=O (stereo not drawn),-18.5%
19,COc1cccc(NC(=O)Cn2c3ccc(F)cc3c3nc4n(c(=O)c32)CCS4)c1,80.8% (active)
20,CCOc1ccc(CCNC(=O)C(CC)n2nc(C)n3c(cc4sccc43)c2=O)cc1OCC (stereo not drawn),0.672%

row,SMILES,inhibition
1,Cc1oc2nc(SCC(=O)NCc3cccnc3)nc(N)c2c1C,-8.34%
2,COc1ccc(OC)c(C(=O)c2coc3ccc(O)c(CN4CCOCC4)c23)c1,37% (active)
3,O=C(NNC(=O)c1ccc2ccccc2c1)c1ccc(Cl)cc1,60.9% (active)
4,CSc1ccc(Cl)c(C(=O)OCC(=O)N2CCNC2=O)c1,5.05%
5,COc1ccc(/C=N/N=C/c2c[nH]c(=O)c(C#N)c2Nc2ccccc2)cc1,90.2% (active)
6,Cc1cc(C)c(C#N)c(SCc2[nH]nc3c2C(c2ccccc2)C(C#N)=C(N)O3)n1 (stereo not drawn),63.3% (active)
7,CSc1ncnc2c1ncn2CCCNCc1cccs1,-4.51%
8,CCNc1nc(NC(C)C)nc(OCCOC(=O)c2ccccc2)n1,-0.581%
9,CCCCC[C@H](C)N1C[C@@H](COCc2ccccc2)Oc2cc(N3CC[C@@H](N(C)C)C3)ccc2S1(=O)=O,1.65%
10,Cc1ccc(-n2ncc3c(=O)n(-c4ccc(C)c(C)c4)c(-c4ccco4)nc32)cc1,51.2% (active)
11,CCc1ccccc1NC(=O)c1ccc2c(c1)CCN2S(C)(=O)=O,-1.7%
12,Cc1[nH]c(=O)c(C(=O)/C=C/c2ccccc2)c2c1CCCC2,-9.45%
13,CN(C)S(=O)(=O)c1cccc(NC(=O)COc2ccc3ccccc3c2)c1,8.2%
14,O=C(Cc1ccccc1)N1CCN(S(=O)(=O)c2ccc([N+](=O)[O-])cc2)CC1,-5.46%
15,COc1ccccc1CCNC(=O)C1CCN(C(=O)/C=C/c2ccccc2)CC1,86.2% (active)
16,O=C(CN1C(=O)NC2(CCCCC2)C1=O)N1CCN(C(=O)c2cccs2)CC1,-15.2%
17,O=C(/C=C/c1ccc(OCc2c(F)cccc2Cl)cc1)N1CCOCC1,7.94%
18,COc1ccc(-c2c(-c3ccc(OC)cc3O)nc(C)nc2C(F)(F)F)cc1,14.5%
